# Assay results as given in PubChem BioAssay (NCATS).
# Inconclusive results are not listed. A number with no mark means an inactive call. Active and inactive are the calls of the source. Calls come from the whole dose curve; as a rule, active = well fitted inhibition curve with a large enough effect; inconclusive = small, poorly fitted or top-dose-only effect; inactive = flat fitted curve, though single readings scatter.
# Tested on: Zika virus NS2B-NS3 protease
# Experiment: Primary screen GU AMC qHTS for Zika virus inhibitors (AID 1347154); note: nearly all actives have a fitted effect of over 70% in size; note: potency is the fitted concentration of half-maximal effect;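 for activity change, negative = inhibition: 0% = no-inhibitor control and -100% = no-enzyme control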
# Details: Zika NS2B-NS3 unlinked protease, AMC fluorogenic substrate; series mostly up to 54.1 µM; activity change, negative = inhibition: at the top concentration
# How it was run: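 Unlinked Zika NS2B hydrophilic domain–NS3 protease complex at 25 nM in 10 mM Tris-HCl pH 8.0, 0.01% Tween 20, with an AMC peptide substrate. Fluorescence change (340/450 nm) over 15 min at room temperature, normalized to controls, fitted to 4-parameter Hill.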
SMILES,"activity change, negative = inhibition",Potency
CCCCNc1ccc(C(=O)OCCOCCOCCOCCOCCOCCOCCOCCOCCOC)cc1,-0.602%,
Cc1c[nH]c2ccccc12,-3.13%,
O=[N+]([O-])c1cccc(S(=O)(=O)NCCNS(=O)(=O)c2cccc([N+](=O)[O-])c2)c1,-2.57%,
COc1ccc2c(c1)c1c3n2CCN(C)C3=NCC1,-4.66%,
C[C@@H](O)[C@H]1C(=O)N2C(C(=O)O)=C(S[C@@H]3CN[C@H](CNS(N)(=O)=O)C3)[C@H](C)[C@H]12,-4.18%,
Nc1ccc(S(=O)(=O)Nc2cnc3ccccc3n2)cc1,-4%,
COc1ccc(S(=O)(=O)N2c3ccc(Cl)cc3[C@@](O)(c3ccccc3Cl)[C@H]2C(=O)N2CCC[C@@H]2C(N)=O)cc1OC,-5.45%,
CCCCCCCCCCCCCC(=O)OC(C)C,-1.37%,
CC(C)[C@@H]1CC[C@@H](C)CC1=O,-9.92%,
CCCCCCCCNC(C)C(O)c1ccc(SC(C)C)cc1 (stereo not given),-11.8%,
CC(=O)OC[C@H]1O[C@@H](n2ncc(=O)[nH]c2=O)[C@H](OC(C)=O)[C@@H]1OC(C)=O,5.5%,
COC(=O)C(c1ccccc1Cl)N1CCc2sccc2C1 (stereo not given),,inactive
COc1ccc(C(=O)c2ccccc2)c(O)c1,-0.694%,
C[N+]1(C)CCC(=C(c2ccccc2)c2ccccc2)CC1,112%,
CCOC(=O)C(C#N)=C(c1ccccc1)c1ccccc1,-9.01%,
CC(=O)Nc1ccc(CC(=O)O)cc1,7.1%,
O=C(N/N=C/c1ccc([N+](=O)[O-])o1)c1ccc(O)cc1,-7.08%,
O=C1C(=O)c2ccccc2C(O)=C1C1CCC(c2ccc(Cl)cc2)CC1 (stereo not given),,inactive
CC(=O)Nc1ccc(OCC(O)CNC(C)C)cc1 (stereo not given),-4.3%,
NCCNC(=O)c1ccc(Cl)cn1,,inactive

SMILES,"activity change, negative = inhibition",Potency
CCOc1ccccc1C(N)=O,0.723%,
NC(=O)C1(N2CCCCC2)CCN(CCCC(=O)c2ccc(F)cc2)CC1,1.25%,
Oc1ccccc1C=NCc1ccccc1,1.53%,
N[C@H](C(=O)O)[C@@H](O)c1ccc(O)c(O)c1,,12.8 µM (active)
CN(C)C(=O)Nc1ccc(Cl)c(Cl)c1,-1.31%,
Cl/C(=C\n1cncn1)c1ccc(Cl)cc1Cl,,inactive
CCCN(CCC)S(=O)(=O)c1ccc(C(=O)O)cc1,11.9%,
CCCCCCCC/C=C\CCCCCCCCN,-2.73%,
CCCCOC(=O)CC(CC(=O)OCCCC)(OC(C)=O)C(=O)OCCCC,-7.46%,
COP(=O)(OC)OC(c1ccc(Cl)cc1)P(=O)(OC)OC (stereo not given),,inactive
N#CCC(=O)NN,-4.18%,
C[C@H]1[C@H]2CC[C@H]3[C@@H]4CC=C5C[C@@H](N(C)C)CC[C@]5(C)[C@H]4CC[C@]23CN1C,3.6%,
CN1CCN(C2=Nc3ccccc3Sc3ccc(Cl)cc32)CC1,,inactive
COc1ccc(C(=O)c2ccccc2O)c(O)c1,-9.62%,
N=C(N)N1CCc2ccccc2C1,1.62% [at 4.99 µM],
COc1cc(C(=S)N2CCOCC2)ccc1O,-4.72%,
CCCCCCCCCCCCOCCOCCOCCOCCOCCOCCOCCOCCOCCO,-4.14%,
O=C(O)Cc1csc(-c2ccc(Cl)cc2)n1,-1.4%,
NS(=O)(=O)c1cc2c(cc1Cl)NC(CC1CCCC1)NS2(=O)=O (stereo not given),1.56%,
Cc1ccc(S(=O)(=O)NC(=O)NC2CCCC2)cc1,0.998%,

# Tested on: not listed separately
# Experiment: qHTS to identify inhibitors of the type 1 interferon - major histocompatibility complex class I in skeletal muscle: primary screen against the NCATS Pharmaceutical Collection (AID 1347407);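 note: luminescence of HiBiT knocked into endogenous HLA-B as interferon-induced MHC class I level; % is set by controls: 0 for no effect and ±100 for the full control effect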
# Details: human skeletal muscle cells, IFN-b-induced MHC-I HiBiT luminescence, 24 h; series mostly up to 45.9 µM; activity change, negative = inhibition: at the top concentration
# How it was run: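 Luminescence from HiBiT-tagged endogenous HLA-B*08:01 served as the read-out of IFN-beta-induced MHC class I in CRISPR-engineered C25cl48 myoblasts. Cells received 4 ng/ml IFN-beta plus compound (high final 46 uM, […]) for 24 h.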
row,SMILES,"activity change, negative = inhibition"
1,CCCCNc1ccc(C(=O)OCCOCCOCCOCCOCCOCCOCCOCCOCCOC)cc1,-1.72%
2,Cc1c[nH]c2ccccc12,2.71%
3,O=[N+]([O-])c1cccc(S(=O)(=O)NCCNS(=O)(=O)c2cccc([N+](=O)[O-])c2)c1,-8.23%
4,COc1ccc2c(c1)c1c3n2CCN(C)C3=NCC1,-15.1%
5,C[C@@H](O)[C@H]1C(=O)N2C(C(=O)O)=C(S[C@@H]3CN[C@H](CNS(N)(=O)=O)C3)[C@H](C)[C@H]12,-8.74%
6,Nc1ccc(S(=O)(=O)Nc2cnc3ccccc3n2)cc1,1.01%
7,COc1ccc(S(=O)(=O)N2c3ccc(Cl)cc3[C@@](O)(c3ccccc3Cl)[C@H]2C(=O)N2CCC[C@@H]2C(N)=O)cc1OC,-10.7%
8,CCCCCCCCCCCCCC(=O)OC(C)C,-5.68%
9,CC(C)[C@@H]1CC[C@@H](C)CC1=O,-0.327%
10,CCCCCCCCNC(C)C(O)c1ccc(SC(C)C)cc1 (stereo not given),-11.8%
11,CC(=O)OC[C@H]1O[C@@H](n2ncc(=O)[nH]c2=O)[C@H](OC(C)=O)[C@@H]1OC(C)=O,-13.3%
12,COC(=O)C(c1ccccc1Cl)N1CCc2sccc2C1 (stereo not given),-17%
13,COc1ccc(C(=O)c2ccccc2)c(O)c1,-3.97%
14,C[N+]1(C)CCC(=C(c2ccccc2)c2ccccc2)CC1,-6.49%
15,CCOC(=O)C(C#N)=C(c1ccccc1)c1ccccc1,-5.21%
16,CC(=O)Nc1ccc(CC(=O)O)cc1,6.06%
17,O=C(N/N=C/c1ccc([N+](=O)[O-])o1)c1ccc(O)cc1,-23.1%
18,O=C1C(=O)c2ccccc2C(O)=C1C1CCC(c2ccc(Cl)cc2)CC1 (stereo not given),-2.81%
19,CC(=O)Nc1ccc(OCC(O)CNC(C)C)cc1 (stereo not given),0.665%
20,NCCNC(=O)c1ccc(Cl)cn1,-1.32%

row,SMILES,"activity change, negative = inhibition"
1,CCOc1ccccc1C(N)=O,27.9%
2,NC(=O)C1(N2CCCCC2)CCN(CCCC(=O)c2ccc(F)cc2)CC1,4.99%
3,Oc1ccccc1C=NCc1ccccc1,-3.69%
4,N[C@H](C(=O)O)[C@@H](O)c1ccc(O)c(O)c1,-0.166%
5,CN(C)C(=O)Nc1ccc(Cl)c(Cl)c1,-6.33%
6,Cl/C(=C\n1cncn1)c1ccc(Cl)cc1Cl,0.386%
7,CCCN(CCC)S(=O)(=O)c1ccc(C(=O)O)cc1,-6.96%
8,CCCCCCCC/C=C\CCCCCCCCN,11.4%
9,CCCCOC(=O)CC(CC(=O)OCCCC)(OC(C)=O)C(=O)OCCCC,-12.7%
10,COP(=O)(OC)OC(c1ccc(Cl)cc1)P(=O)(OC)OC (stereo not given),-5.56%
11,N#CCC(=O)NN,-29%
12,C[C@H]1[C@H]2CC[C@H]3[C@@H]4CC=C5C[C@@H](N(C)C)CC[C@]5(C)[C@H]4CC[C@]23CN1C,-16.8%
13,CN1CCN(C2=Nc3ccccc3Sc3ccc(Cl)cc32)CC1,-1.09%
14,COc1ccc(C(=O)c2ccccc2O)c(O)c1,-20%
15,N=C(N)N1CCc2ccccc2C1,-4.74% [at 3.83 µM]
16,COc1cc(C(=S)N2CCOCC2)ccc1O,-6.84%
17,CCCCCCCCCCCCOCCOCCOCCOCCOCCOCCOCCOCCOCCO,4.8%
18,O=C(O)Cc1csc(-c2ccc(Cl)cc2)n1,8.87%
19,NS(=O)(=O)c1cc2c(cc1Cl)NC(CC1CCCC1)NS2(=O)=O (stereo not given),-4.54%
20,Cc1ccc(S(=O)(=O)NC(=O)NC2CCCC2)cc1,9.79%
